Records with an inconclusive call do not appear. The source made the active and inactive calls. Rule for the calls: active = hit-call score of the fitted dose curve at least 0.9, where 1 is the maximum; inconclusive = response in the unintended direction; inactive = score below 0.9.
Key:
[1] = biological target: Tyrosine-protein phosphatase non-receptor type 13 (Homo sapiens) (UniProt Q12923); assay: NVS_ENZ_hPTPN13: NovaScreen (NVS) Enzymatic Assay for human Protein Tyrosine Phosphatase Non-receptor Type 13 (PTPN13) (AID 2283205)
Summary of the method: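 Screened first at a single 25 uM in duplicate; compounds passing the threshold (e.g. 30% inhibition) were rerun in concentration series, top 50 uM. Recombinant enzyme, fluorescent substrate, mobility-shift separation, 0.5 h read. Data fitted as inhibition relative to DMSO.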

[2] = biological target: Tyrosine-protein phosphatase non-receptor type 12 (Homo sapiens) (UniProt Q05209); assay: NVS_ENZ_hPTPN12: NovaScreen (NVS) Enzymatic Assay for human Protein Tyrosine Phosphatase Non-receptor Type 12 (PTPN12) (AID 2283204)
Summary of the method: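 Single-concentration duplicates (25 uM) preceded singleton concentration-response up to 50 uM for chemicals passing threshold. Cell-free recombinant PTPN12 activity was read 1.33 h after dosing via fluorescence after mobility-shift separation; loss of signal versus DMSO.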

[3] = biological target: Tyrosine-protein phosphatase non-receptor type 11 (Homo sapiens) (UniProt Q06124); assay: NVS_ENZ_hPTPN11: NovaScreen (NVS) Enzymatic Assay for human Protein Tyrosine Phosphatase Non-receptor Type 11 (PTPN11) (AID 2283202)
Summary of the method: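 Compounds first tested in duplicate at 25 uM; those reaching ~30% inhibition rerun in singleton concentration-response, top 50 uM. Phosphatase activity measured after 0.5 h by fluorescence with mobility-shift separation, relative to DMSO.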

[4] = biological target: human Protein Tyrosine Phosphatase Non-receptor Type 1 (PTPN1), PTPN1 (gene 5770) (UniProt P18031); assay: NVS_ENZ_hPTPN1: NovaScreen (NVS) Enzymatic Assay for human Protein Tyrosine Phosphatase Non-receptor Type 1 (PTPN1) (AID 2283201)
Summary of the method: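 Chemicals were first tested in duplicate at 25 uM, and those passing threshold went on to singleton concentration series topping at 50 uM. Recombinant enzyme, specific substrate, product separated by mobility shift, fluorescence read at 1.33 h; activity loss relative to DMSO.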

[5] = biological target: Tyrosine-protein phosphatase non-receptor type 14 (Homo sapiens) (UniProt Q15678); assay: NVS_ENZ_hPTPN14: NovaScreen (NVS) Enzymatic Assay for human Protein Tyrosine Phosphatase Non-receptor Type 14 (PTPN14) (AID 2283206)
Summary of the method: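 Fluorescent substrate turnover by recombinant human PTPN14 was measured 0.5 h after compound addition, with substrate and product separated by mobility shift. Single-point screening at 25 uM, then concentration-response up to 50 uM for chemicals meeting threshold (e.g., 30% inhibition).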

[6] = biological target: human Protein Tyrosine Phosphatase Non-receptor Type 4 (PTPN4), PTPN4 (gene 5775) (UniProt P29074); assay: NVS_ENZ_hPTPN4: NovaScreen (NVS) Enzymatic Assay for human Protein Tyrosine Phosphatase Non-receptor Type 4 (PTPN4) (AID 2283208)
Summary of the method: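 Screened in duplicate at 25 uM, with hits then titrated to a top concentration of 50 uM. Recombinant Sf9-derived PTPN4 turnover was read by fluorescence with electrophoretic separation, 1.33 h after compound addition. DMSO served as baseline.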

[7] = biological target: human Rho Associated Coiled-coil Containing Protein Kinase 1 (ROCK1), ROCK1 (gene 6093) (UniProt Q13464); assay: NVS_ENZ_hROCK1: NovaScreen (NVS) Enzymatic Assay for human Rho Associated Coiled-coil Containing Protein Kinase 1 (ROCK1) (AID 2283214)
Summary of the method: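 Compounds first run in duplicate at 25 uM against recombinant human ROCK1, then followed in concentration series. Kinase activity was read 1 h post-dosing by fluorescence with mobility-shift separation, as signal loss relative to DMSO.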

[8] = biological target: human Protein Tyrosine Phosphatase Receptor Type M (PTPRM), PTPRM (gene 5797) (UniProt P28827); assay: NVS_ENZ_hPTPRM: NovaScreen (NVS) Enzymatic Assay for human Protein Tyrosine Phosphatase Receptor Type M (PTPRM) (AID 2283215)
Summary of the method: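 Read-out is fluorescence after electrophoretic separation of substrate and product, taken 1.33 h post-dosing with recombinant enzyme. Compounds screened at 25 uM in duplicate, then concentration series for actives; activity as signal loss relative to DMSO.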

[9] = biological target: human Sirtuin 1 (SIRT1), SIRT1 (gene 23411) (UniProt Q96EB6); assay: NVS_ENZ_hSIRT1: NovaScreen (NVS) Enzymatic Assay for human Sirtuin 1 (SIRT1) (AID 2283219)
Summary of the method: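 Cell-free recombinant SIRT1 with a fluorescent substrate; substrate and product separated by electrophoretic mobility shift and read by fluorescence intensity, 1 h after dosing. Primary screen at 25 uM in duplicate; hits re-run in concentration-response up to 50 uM, relative to DMSO.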

[10] = biological target: human SRC Proto-Oncogene, Non-receptor Tyrosine Kinase (SRC), SRC (gene 6714) (UniProt P12931); assay: NVS_ENZ_hSRC: NovaScreen (NVS) Enzymatic Assay for human SRC Proto-Oncogene, Non-receptor Tyrosine Kinase (SRC) (AID 2283223)
Summary of the method: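 Compounds passing 30% inhibition at 25 uM (duplicate) were titrated to a top concentration of 50 uM. Enzyme activity read by fluorescence with mobility-shift substrate/product separation after 1 h; DMSO baseline.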

[11] = biological target: human Tropomyosin Receptor Kinase A (TRKA), NTRK1 (gene 4914) (UniProt P04629); assay: NVS_ENZ_hTrkA: NovaScreen (NVS) Enzymatic Assay for human Tropomyosin Receptor Kinase A (TRKA) (AID 2283224)
Summary of the method: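 Compounds were screened at 25 uM in duplicate, then concentration series to a 50 uM top for those meeting threshold (e.g. 30% inhibition). Enzyme was recombinant human TrkA, incubated 1 h. Product formation was quantified by fluorescence after mobility-shift separation.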

[12] = biological target: human Protein Tyrosine Phosphatase Non-receptor Type 6 (PTPN6), PTPN6 (gene 5777) (UniProt P29350); assay: NVS_ENZ_hPTPN6: NovaScreen (NVS) Enzymatic Assay for human Protein Tyrosine Phosphatase Non-receptor Type 6 (PTPN6) (AID 2283210)
Summary of the method: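 Recombinant human PTPN6 from SF9 cells, enzyme activity followed by fluorescence after mobility-shift separation of substrate and product at 1.33 h. Chemicals first tested at a single 25 uM in duplicate, then confirmed across concentration series; loss of signal relative to DMSO.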

[13] = biological target: human Protein Tyrosine Phosphatase Non-receptor Type 9 (PTPN9), PTPN9 (gene 5780) (UniProt P43378); assay: NVS_ENZ_hPTPN9: NovaScreen (NVS) Enzymatic Assay for human Protein Tyrosine Phosphatase Non-receptor Type 9 (PTPN9) (AID 2283209)
Summary of the method: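 Sf9-expressed enzyme in a cell-free assay, fluorescence read 1.33 h after dosing with mobility-shift separation of substrate and product. Tested at 25 uM in duplicate, then up to 50 uM; signal loss versus DMSO.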

[14] = biological target: rabbit Imidazoline 2 Central (I2C), CKB (gene 100009085) (UniProt P00567); assay: NVS_ENZ_rabI2C: NovaScreen (NVS) Enzymatic Assay for rabbit Imidazoline 2 Central (I2C) (AID 2283228)
Summary of the method: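 Rabbit brain membranes, cell-free; readout by filter-based scintillation counting 1.5 hours after dosing, loss of signal vs DMSO. Initial duplicate test at 25 uM, then concentration-response with 50 uM top concentration.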

[15] = biological target: human Sirtuin 2 (SIRT2), SIRT2 (gene 22933) (UniProt Q8IXJ6); assay: NVS_ENZ_hSIRT2: NovaScreen (NVS) Enzymatic Assay for human Sirtuin 2 (SIRT2) (AID 2283217)
Summary of the method: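 Single-point duplicate screen at 25 uM, then concentration-response (max 50 uM) for chemicals passing threshold. Enzyme activity of recombinant human SIRT2 measured after 1 hr by fluorescence with mobility-shift separation of product; DMSO baseline.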

[16] = biological target: human Vascular Endothelial Growth Factor Receptor 1 (VEGFR1), FLT1 (gene 2321) (UniProt P17948); assay: NVS_ENZ_hVEGFR1: NovaScreen (NVS) Enzymatic Assay for human Vascular Endothelial Growth Factor Receptor 1 (VEGFR1) (AID 2283226)
Summary of the method: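 Kinase activity of recombinant human VEGFR1 was read by fluorescence after electrophoretic separation of product from substrate, 1 h post-dosing; initial duplicate single-point testing at 25 uM, followed by concentration-series follow-up, with DMSO as baseline.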

[17] = biological target: human Protein Tyrosine Phosphatase Receptor Type B (PTPRB), PTPRB (gene 5787) (UniProt P23467); assay: NVS_ENZ_hPTPRB: NovaScreen (NVS) Enzymatic Assay for human Protein Tyrosine Phosphatase Receptor Type B (PTPRB) (AID 2283211)
Summary of the method: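 Recombinant human PTPRB with a fluorescent substrate, product separated by electrophoretic mobility shift; read 1 h after dosing. Primary screen in duplicate at 25 uM; actives then retested in concentration series; loss of signal versus DMSO.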

[18] = biological target: human Protein Tyrosine Phosphatase Receptor Type F (PTPRF), PTPRF (gene 5792) (UniProt P10586); assay: NVS_ENZ_hPTPRF: NovaScreen (NVS) Enzymatic Assay for human Protein Tyrosine Phosphatase Receptor Type F (PTPRF) (AID 2283213)
Summary of the method: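 Cell-free fluorescence enzyme assay with recombinant protein and substrate; product separated by electrophoretic mobility shift. Read 1 h after dosing, single 25 uM duplicate screen, then concentration-response up to 50 uM; loss of signal vs DMSO.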

[19] = biological target: human Sirtuin 3 (SIRT3), SIRT3 (gene 23410) (UniProt Q9NTG7); assay: NVS_ENZ_hSIRT3: NovaScreen (NVS) Enzymatic Assay for human Sirtuin 3 (SIRT3) (AID 2283222)
Summary of the method: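 Cell-free enzyme assay with recombinant protein and fluorescent substrate, product separated by electrophoretic mobility shift; read 1 hour after dosing. Screened in duplicate at 25 uM, then singleton concentration-response up to 50 uM; loss of signal versus DMSO.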

Measured: AC50

Tyrosine-protein phosphatase non-receptor type 12 (Homo sapiens), sequence (Q05209 whole entry, looked up): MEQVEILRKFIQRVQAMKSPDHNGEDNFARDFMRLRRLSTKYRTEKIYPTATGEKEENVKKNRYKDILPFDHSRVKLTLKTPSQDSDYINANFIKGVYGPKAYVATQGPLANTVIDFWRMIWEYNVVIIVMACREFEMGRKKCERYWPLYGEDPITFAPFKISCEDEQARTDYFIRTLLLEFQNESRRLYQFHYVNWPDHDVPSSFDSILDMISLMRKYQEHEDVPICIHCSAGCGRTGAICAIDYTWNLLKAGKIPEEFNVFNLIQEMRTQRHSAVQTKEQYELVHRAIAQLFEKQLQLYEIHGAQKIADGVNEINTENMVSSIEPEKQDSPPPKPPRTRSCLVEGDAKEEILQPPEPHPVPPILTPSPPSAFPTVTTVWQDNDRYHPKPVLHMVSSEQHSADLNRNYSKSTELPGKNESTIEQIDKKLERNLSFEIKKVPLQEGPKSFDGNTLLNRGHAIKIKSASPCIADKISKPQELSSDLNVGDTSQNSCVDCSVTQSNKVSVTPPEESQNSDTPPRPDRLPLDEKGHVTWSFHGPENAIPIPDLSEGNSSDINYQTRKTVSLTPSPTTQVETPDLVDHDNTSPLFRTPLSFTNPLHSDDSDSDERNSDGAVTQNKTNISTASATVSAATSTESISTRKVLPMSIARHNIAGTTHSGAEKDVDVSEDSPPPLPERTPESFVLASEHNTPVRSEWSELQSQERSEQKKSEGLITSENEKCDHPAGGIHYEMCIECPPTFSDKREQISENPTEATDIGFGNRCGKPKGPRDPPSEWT
Tyrosine-protein phosphatase non-receptor type 13 (Homo sapiens), sequence (Q12923 whole entry, looked up): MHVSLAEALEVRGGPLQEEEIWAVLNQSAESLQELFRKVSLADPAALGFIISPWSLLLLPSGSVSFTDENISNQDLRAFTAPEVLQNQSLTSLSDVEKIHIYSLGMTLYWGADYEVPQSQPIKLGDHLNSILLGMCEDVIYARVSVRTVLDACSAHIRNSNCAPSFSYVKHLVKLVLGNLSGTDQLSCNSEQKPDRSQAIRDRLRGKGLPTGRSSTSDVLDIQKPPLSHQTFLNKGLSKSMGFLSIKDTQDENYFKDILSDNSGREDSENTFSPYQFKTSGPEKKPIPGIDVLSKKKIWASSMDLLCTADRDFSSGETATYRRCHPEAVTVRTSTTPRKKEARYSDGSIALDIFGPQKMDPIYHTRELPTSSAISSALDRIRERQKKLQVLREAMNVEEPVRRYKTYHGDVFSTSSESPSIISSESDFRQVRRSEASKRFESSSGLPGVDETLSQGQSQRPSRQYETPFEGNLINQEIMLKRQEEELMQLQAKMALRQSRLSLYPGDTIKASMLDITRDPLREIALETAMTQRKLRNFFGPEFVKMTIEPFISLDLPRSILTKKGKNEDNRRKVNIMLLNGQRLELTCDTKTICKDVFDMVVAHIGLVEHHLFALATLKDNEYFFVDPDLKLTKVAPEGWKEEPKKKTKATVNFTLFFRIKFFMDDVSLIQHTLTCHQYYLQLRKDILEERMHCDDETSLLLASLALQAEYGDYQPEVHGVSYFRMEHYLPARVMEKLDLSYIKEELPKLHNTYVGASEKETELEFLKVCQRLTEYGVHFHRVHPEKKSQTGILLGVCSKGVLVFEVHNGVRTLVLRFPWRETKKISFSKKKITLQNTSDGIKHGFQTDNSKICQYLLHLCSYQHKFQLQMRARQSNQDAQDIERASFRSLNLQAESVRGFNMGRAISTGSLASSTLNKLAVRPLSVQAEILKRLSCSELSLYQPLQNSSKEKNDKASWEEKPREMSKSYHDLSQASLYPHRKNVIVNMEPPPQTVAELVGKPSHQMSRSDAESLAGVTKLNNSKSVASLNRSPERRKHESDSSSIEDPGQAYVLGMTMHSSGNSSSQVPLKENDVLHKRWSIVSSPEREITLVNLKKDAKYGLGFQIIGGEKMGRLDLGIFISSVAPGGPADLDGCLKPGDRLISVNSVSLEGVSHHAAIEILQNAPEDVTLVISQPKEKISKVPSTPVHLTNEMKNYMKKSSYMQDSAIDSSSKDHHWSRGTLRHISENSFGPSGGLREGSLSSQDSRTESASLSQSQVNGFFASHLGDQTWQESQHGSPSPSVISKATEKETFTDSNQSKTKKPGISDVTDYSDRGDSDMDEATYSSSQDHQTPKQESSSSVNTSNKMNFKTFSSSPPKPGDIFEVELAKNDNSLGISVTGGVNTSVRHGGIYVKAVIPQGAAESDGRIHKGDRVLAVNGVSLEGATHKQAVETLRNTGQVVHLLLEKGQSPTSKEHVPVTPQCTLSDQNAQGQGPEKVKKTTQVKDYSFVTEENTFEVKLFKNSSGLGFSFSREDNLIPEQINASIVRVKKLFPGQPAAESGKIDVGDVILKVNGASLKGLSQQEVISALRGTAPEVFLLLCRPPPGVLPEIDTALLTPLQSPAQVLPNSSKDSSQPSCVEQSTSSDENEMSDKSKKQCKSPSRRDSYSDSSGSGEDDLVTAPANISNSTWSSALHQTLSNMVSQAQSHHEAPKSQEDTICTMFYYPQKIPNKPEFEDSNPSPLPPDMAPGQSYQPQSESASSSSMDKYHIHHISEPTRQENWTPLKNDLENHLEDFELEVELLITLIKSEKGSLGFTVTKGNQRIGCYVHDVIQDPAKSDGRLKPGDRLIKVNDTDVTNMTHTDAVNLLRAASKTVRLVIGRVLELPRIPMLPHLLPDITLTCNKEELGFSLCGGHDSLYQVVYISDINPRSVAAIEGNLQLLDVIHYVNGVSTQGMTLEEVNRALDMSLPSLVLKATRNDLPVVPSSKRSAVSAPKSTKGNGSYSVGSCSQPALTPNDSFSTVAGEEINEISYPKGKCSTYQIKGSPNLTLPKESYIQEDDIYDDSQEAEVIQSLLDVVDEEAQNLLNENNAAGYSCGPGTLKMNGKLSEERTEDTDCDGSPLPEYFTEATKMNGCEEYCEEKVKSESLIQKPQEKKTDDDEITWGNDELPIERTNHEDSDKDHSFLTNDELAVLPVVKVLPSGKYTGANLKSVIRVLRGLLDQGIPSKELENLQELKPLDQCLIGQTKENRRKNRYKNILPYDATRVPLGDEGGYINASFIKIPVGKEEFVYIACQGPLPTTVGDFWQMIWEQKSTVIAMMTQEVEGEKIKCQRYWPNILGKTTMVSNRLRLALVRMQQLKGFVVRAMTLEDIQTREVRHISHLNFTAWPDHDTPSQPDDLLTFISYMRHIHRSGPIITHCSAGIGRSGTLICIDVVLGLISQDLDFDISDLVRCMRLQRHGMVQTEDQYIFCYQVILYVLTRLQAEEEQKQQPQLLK
human Sirtuin 2 (SIRT2), SIRT2 (gene 22933), sequence (Q8IXJ6 whole entry, looked up): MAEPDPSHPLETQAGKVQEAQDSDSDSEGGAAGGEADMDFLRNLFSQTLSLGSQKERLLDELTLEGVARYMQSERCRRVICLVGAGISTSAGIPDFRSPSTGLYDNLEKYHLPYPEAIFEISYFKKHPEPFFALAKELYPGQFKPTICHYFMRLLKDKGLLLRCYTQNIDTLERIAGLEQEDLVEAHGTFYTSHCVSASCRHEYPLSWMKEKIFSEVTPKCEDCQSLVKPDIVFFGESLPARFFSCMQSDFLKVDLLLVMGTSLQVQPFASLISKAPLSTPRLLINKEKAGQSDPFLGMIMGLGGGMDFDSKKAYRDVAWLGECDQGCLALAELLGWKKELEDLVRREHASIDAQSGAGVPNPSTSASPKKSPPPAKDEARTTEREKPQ
human Protein Tyrosine Phosphatase Receptor Type M (PTPRM), PTPRM (gene 5797), sequence (P28827 whole entry, looked up): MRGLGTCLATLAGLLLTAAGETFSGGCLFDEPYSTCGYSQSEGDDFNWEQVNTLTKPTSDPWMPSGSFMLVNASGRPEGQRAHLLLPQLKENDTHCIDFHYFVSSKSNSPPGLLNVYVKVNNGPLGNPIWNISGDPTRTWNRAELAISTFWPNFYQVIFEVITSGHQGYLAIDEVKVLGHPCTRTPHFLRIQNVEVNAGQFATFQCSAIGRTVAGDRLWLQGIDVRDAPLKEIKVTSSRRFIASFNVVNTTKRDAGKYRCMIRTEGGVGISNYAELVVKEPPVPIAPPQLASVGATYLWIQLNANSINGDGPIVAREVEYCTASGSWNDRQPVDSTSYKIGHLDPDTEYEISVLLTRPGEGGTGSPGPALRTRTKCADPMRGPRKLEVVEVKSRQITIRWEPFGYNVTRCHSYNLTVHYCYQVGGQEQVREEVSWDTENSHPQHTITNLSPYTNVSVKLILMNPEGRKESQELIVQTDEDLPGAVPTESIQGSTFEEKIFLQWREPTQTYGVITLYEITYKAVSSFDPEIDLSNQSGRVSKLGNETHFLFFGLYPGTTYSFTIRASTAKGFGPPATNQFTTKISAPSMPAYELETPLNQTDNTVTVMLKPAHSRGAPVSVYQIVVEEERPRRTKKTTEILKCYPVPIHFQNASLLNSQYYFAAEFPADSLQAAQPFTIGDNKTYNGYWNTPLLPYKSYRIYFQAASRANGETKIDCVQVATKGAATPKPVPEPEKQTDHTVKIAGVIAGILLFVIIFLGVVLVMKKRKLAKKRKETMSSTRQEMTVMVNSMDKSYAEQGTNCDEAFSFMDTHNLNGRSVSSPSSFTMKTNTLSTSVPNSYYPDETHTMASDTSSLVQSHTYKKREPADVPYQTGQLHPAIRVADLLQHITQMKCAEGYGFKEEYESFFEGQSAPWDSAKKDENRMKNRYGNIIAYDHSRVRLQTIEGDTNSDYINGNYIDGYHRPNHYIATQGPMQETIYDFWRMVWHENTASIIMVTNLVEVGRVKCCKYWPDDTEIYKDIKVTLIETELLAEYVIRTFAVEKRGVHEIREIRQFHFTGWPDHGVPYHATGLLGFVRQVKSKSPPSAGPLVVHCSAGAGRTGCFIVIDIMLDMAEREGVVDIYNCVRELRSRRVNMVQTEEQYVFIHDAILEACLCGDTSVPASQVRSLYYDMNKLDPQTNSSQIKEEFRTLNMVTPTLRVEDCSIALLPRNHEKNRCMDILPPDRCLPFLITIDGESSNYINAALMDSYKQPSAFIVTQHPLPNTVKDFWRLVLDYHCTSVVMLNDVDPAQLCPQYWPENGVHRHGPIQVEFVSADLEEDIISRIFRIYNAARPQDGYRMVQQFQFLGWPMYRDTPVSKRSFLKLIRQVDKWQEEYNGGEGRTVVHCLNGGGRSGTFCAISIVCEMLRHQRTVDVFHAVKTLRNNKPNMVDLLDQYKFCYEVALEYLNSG

c1ccc2cc3ccccc3cc2c1
inactive: [1]

CC[C@H](C)C(=O)O[C@H]1C[C@H](O)C=C2C=C[C@H](C)[C@H](CC[C@@H](O)C[C@@H](O)CC(=O)O)[C@H]21
inactive: [2]

O=C1CN(N=Cc2ccc([N+](=O)[O-])o2)C(=O)N1
inactive: [3]

O=c1[nH]cnc2c1ncn2[C@H]1CC[C@@H](CO)O1
not listed: [12] | [13] | [14] | [15] | [16] | [17] | [18] | [19]
inactive: all other assays above

CNC(C)=O
inactive: [12]

CCCCC(CC)C(=O)OCCOCCOCCOC(=O)C(CC)CCCC (stereo unspecified)
inactive: [13] | [14]

Cc1nc(-c2ccccn2)ncc1C(=O)Nn1cc(C)c2cc(F)ccc21
inactive: [4] | [3] | [2] | [5] | [13] | [8] | [15] | [11] | [16]
active: [1] 33.8 µM

Cc1ncc([C@@H](CCCCCCc2ccc3c(n2)NCCC3)CC(=O)O)cn1
inactive: [3] | [2] | [5] | [13] | [18] | [8] | [15] | [9] | [19]
active: [17] 18.6 µM

CCCCCCCC/C=C\CCCCCCCC(=O)OC[C@@H](O)[C@H]1OC[C@H](O)[C@H]1O
inactive: [3] | [2] | [6] | [17] | [18] | [15] | [9] | [10] | [16]

From PubChem BioAssay (EPA / NIEHS)
